Results taken from PubChem BioAssay (NCATS).
A number with no mark means an inactive call. Records with an inconclusive call do not appear. A call without a number means that no potency is given here. Active and inactive are the calls of the source. Calls come from the whole dose curve; as a rule, active = well fitted curve in the direction sought with a large enough effect; inconclusive = small, poorly fitted or top-dose-only effect, or another doubt; inactive = no such curve, though single readings can be large; an effect the other way counts as inactive or inconclusive.

What was measured:
[1] = P-glycoprotein substrates identified in KB-8-5-11 adenocarcinoma cell line, qHTS therapeutic library screen (AID 1346987); note: potency is the fitted concentration of half-maximal effect; nearly all actives have a fitted effect of over 65% in size
How it was run: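 KB-8-5-11, a colchicine-selected P-gp-overexpressing KB-3-1 subline, was grown without colchicine for the assay. Cells were seeded at 500 cells/well, dosed in concentration-response and incubated 72 h at 37 degree C, 5% CO2. Viability was read by CellTiter-Glo luminescence.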

[2] = test system: Zika virus NS2B-NS3 protease (linked construct); test: Primary screen NINDS Rhodamine qHTS for Zika virus inhibitors (AID 1347160); note: nearly all actives have a fitted effect of over 55% in size; note: potency is the fitted concentration of half-maximal effect
How it was run: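 Kinetic fluorescence (Ex 480 nm, Em 540 nm) over 15 min with 1.5 microM Rhodamine110 peptide and 25 nM linked protease.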

[3] = biological target: Calcium and integrin-binding protein 1 (Homo sapiens) (UniProt Q99828); test: Primary qHTS for Identification of Calcium Integrin Binding Protein 1 (CIB1) Competitor (AID 1508620);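 note: GST tagged CIB1 binding a fluorescein labelled alphaIIb integrin peptide tracer; top concentration of the series differs between compounds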
How it was run: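 Fluorescence polarization competition: CIB1-GST (1 uM final) preincubated with compound 15 min at room temperature, then FITC-labeled alphaIIb peptide (100 nM final) added for another 15 min. Polarization read at Ex 480/Em 540.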

[4] = biological target: Glutathione peroxidase 1 (Homo sapiens) (UniProt P07203); test: Primary qHTS Assay for Inhibitors of Recombinant Selenoprotein Glutathione Peroxidase 1 (GPX1) (AID 1845191); note: nearly all actives have a fitted effect of over 65% in size
How it was run: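 Recombinant GPX1 (10 nM final) was preincubated with compound for 30 min at room temperature, then reacted with 1 mM GSH, 0.5 mM CHP, 0.5 mM NADPH and 100 nM glutathione reductase; NADPH fluorescence (340/450 nm) was read at 0 and 15 min.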

[5] = biological target: Phospholipid hydroperoxide glutathione peroxidase GPX4 (Homo sapiens) (UniProt P36969); test: Primary qHTS Assay for Inhibitors of Recombinant Selenoprotein Glutathione Peroxidase 4 (GPX4) (AID 1845192); note: nearly all actives have a fitted effect of over 65% in size
How it was run: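 GR-coupled readout: 100 nM GR, 1 mM GSH, 0.5 mM NADPH; NADPH fluorescence (ex 340/em 450 nm) read at t=0 and after 15 min RT. GPX4 200 nM, preincubated 30 min with compound; substrate 0.5 mM CHP.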

[6] = biological target: Luciferin 4-monooxygenase (Photinus pyralis) (UniProt P08659); test: Primary firefly luciferase (FLuc) qHTS assay for identification of artifact compounds. (AID 1845220); settings: outcome: dose series up to 54.1 µM unless noted; note: nearly all actives have a fitted effect of over 60% in size
How it was run: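 Reaction readout was CCD-imaged luminescence, taken 5 min after adding 10 nM purified firefly enzyme to compound-treated wells holding 10 uM luciferin and ATP in pH 7.6 buffer.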

[7] = test system: Nanoluciferase (engineered Oplophorus gracilirostris luciferase); test: Primary Nanoluciferase (NLuc) qHTS assay for identification of artifact compounds. (AID 1845222);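 note: NLuc secreted into diluted conditioned medium of S16 cells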
How it was run: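 Concentration-response data were obtained by luminescence after 5 min with Nano-Glo substrate at 1:100. The enzyme was diluted S16 NLuc-expressing cell medium, preincubated with compound for 15 min at RT. Curves were fitted with a 4-parameter Hill model.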

CRL-7250 = normal cell line; test: Cytotoxic Profiling of Annotated Libraries Using Quantitative High-Throughput Screening (AID 1296008); settings: Five cell lines viability, CellTiter-Glo ATP luminescence, 48-72 h; max response: hits give low values; note: nearly all actives have a fitted effect of over 60% in size; note: potency is the fitted concentration of half-maximal effect
How it was run: (§1)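 Compounds were pin-transferred onto cells and incubated 48 or 72 hr at 37 degree Celsius, 95% humidity. CellTiter-Glo was added, plates sat 10 min at room temperature, then ATP-coupled luminescence was imaged as the viability read-out.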

NIH3T3 = test: as above; settings: Five cell lines viability, CellTiter-Glo ATP luminescence, 48-72 h; max response: hits give low values
How it was run: as §1

C33A = test: Primary qHTS to identify gynecologic anti-cancer compounds using libraries of approved drugs and bioactive compounds (AID 1345084); settings: Gynecologic cancer cell panel viability, ATPlite luminescence, 48 h; series mostly up to 57.5 µM; note: nearly all actives have a fitted effect of over 55% in size; note: potency is the fitted concentration of half-maximal effect
How it was run: (§2)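 Cells, 1,000 per well, plated 16 h, then exposed 48 h at 37 C to compounds. Viability by ATPlite luminescence after 15 min at room temperature.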

CAOV3 = test: as above; settings: Gynecologic cancer cell panel viability, ATPlite luminescence, 48 h; series mostly up to 57.5 µM
How it was run: as §2

CASKI = test: as above; settings: Gynecologic cancer cell panel viability, ATPlite luminescence, 48 h; series mostly up to 57.5 µM
How it was run: as §2

Es-2 = test: as above; settings: Gynecologic cancer cell panel viability, ATPlite luminescence, 48 h; series mostly up to 57.5 µM
How it was run: as §2

HeLa = test: as above; settings: Gynecologic cancer cell panel viability, ATPlite luminescence, 48 h; series mostly up to 57.5 µM
How it was run: as §2

Hek293T = test: as above; settings: Gynecologic cancer cell panel viability, ATPlite luminescence, 48 h, control line for the selectivity index; series mostly up to 57.5 µM
How it was run: as §2

JEG-3 = test: as above; settings: Gynecologic cancer cell panel viability, ATPlite luminescence, 48 h; series mostly up to 57.5 µM
How it was run: as §2

OV90 = test: as above; settings: Gynecologic cancer cell panel viability, ATPlite luminescence, 48 h; series mostly up to 57.5 µM
How it was run: as §2

PA-1 = test: as above; settings: Gynecologic cancer cell panel viability, ATPlite luminescence, 48 h; series mostly up to 57.5 µM
How it was run: as §2

Tov-21-G = test: as above; settings: Gynecologic cancer cell panel viability, ATPlite luminescence, 48 h; series mostly up to 57.5 µM
How it was run: as §2

Tov112D = test: as above; settings: Gynecologic cancer cell panel viability, ATPlite luminescence, 48 h; series mostly up to 57.5 µM
How it was run: as §2

Sequence of Glutathione peroxidase 1 (Homo sapiens) (P07203 whole entry, looked up): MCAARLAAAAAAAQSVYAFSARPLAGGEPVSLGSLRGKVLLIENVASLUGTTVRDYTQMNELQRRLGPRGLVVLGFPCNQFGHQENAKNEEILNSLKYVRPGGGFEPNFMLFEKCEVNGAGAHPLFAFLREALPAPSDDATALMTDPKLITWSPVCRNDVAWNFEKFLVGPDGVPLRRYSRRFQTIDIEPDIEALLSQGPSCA
Sequence of Calcium and integrin-binding protein 1 (Homo sapiens) (Q99828 whole entry, looked up): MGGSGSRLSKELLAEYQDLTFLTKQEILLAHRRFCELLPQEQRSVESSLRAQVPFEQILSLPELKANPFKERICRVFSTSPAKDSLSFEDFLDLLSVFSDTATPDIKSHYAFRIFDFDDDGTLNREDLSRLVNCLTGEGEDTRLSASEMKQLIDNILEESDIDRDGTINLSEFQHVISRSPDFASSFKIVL
Sequence of Phospholipid hydroperoxide glutathione peroxidase GPX4 (Homo sapiens) (P36969 whole entry, looked up): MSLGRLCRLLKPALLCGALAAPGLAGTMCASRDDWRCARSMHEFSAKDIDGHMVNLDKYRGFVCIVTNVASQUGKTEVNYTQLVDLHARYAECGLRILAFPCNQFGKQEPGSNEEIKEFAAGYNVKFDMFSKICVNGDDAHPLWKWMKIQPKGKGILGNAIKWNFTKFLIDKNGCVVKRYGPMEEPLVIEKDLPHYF

SMILES: O=C(NCCN1CCC2(CC1)C(=O)NCN2c1cccc(F)c1)c1ccc(F)c(F)c1
- Potency [1]: 16.4 µM (active)
- Potency [2]: inactive
- Potency [3]: inactive
- Potency [4]: inactive
- Potency [5]: inactive
- outcome [6]: inactive
- Potency [7]: inactive
- outcome (CRL-7250): inactive
- max response (NIH3T3): -17.5%
- Potency (C33A): inactive
- Potency (CAOV3): inactive
- Potency (CASKI): inactive
- Potency (Es-2): inactive
- Potency (HeLa): inactive
- Potency (Hek293T): inactive
- Potency (JEG-3): inactive
- Potency (OV90): inactive
- Potency (PA-1): inactive
- Potency (Tov-21-G): inactive
- Potency (Tov112D): inactive

SMILES: C[C@]12CC[C@H](O[C@@H]3O[C@H](CO)[C@@H](O)[C@H](O)[C@H]3O)CC1=CC[C@@H]1C2CC[C@]2(C)[C@@H](C3=CC(=O)OC3)CC[C@]12O (some centres not stated)
- Potency [1]: 4.85 µM (active)
- Potency [2]: inactive
- Potency [3]: inactive
- Potency [4]: inactive
- Potency [5]: inactive
- outcome [6]: inactive [at 25.7 µM]
- Potency [7]: inactive
- Potency (CRL-7250): 3.43 µM (active)
- max response (NIH3T3): 0.891%
- Potency (Es-2): 10000 nM (active)
- Potency (JEG-3): inactive
- Potency (OV90): inactive
- Potency (Tov-21-G): 6.31 µM (active)
- Potency (Tov112D): 3160 nM (active)

SMILES: CC/C=C/C=C/C1(C)OC(OC)=C(C(=O)C2C(C)C(=O)c3cc(OC)c(O)c(O)c3C2(C)O)C1=O (configuration not stated)
- Potency [2]: 10 µM (active)
- Potency [3]: inactive
- Potency [4]: inactive
- Potency [5]: inactive
- outcome [6]: inactive [at 25.7 µM]
- Potency [7]: inactive
- max response (CRL-7250): -16.8%
- Potency (C33A): inactive
- Potency (CAOV3): inactive
- Potency (CASKI): inactive
- Potency (HeLa): inactive
- Potency (Hek293T): inactive
- Potency (JEG-3): inactive
- Potency (OV90): inactive
- Potency (Tov112D): inactive

SMILES: O=C1CN=C(c2ccccc2Cl)c2cc(Br)ccc2N1
- Potency [2]: inactive
- Potency [3]: inactive
- Potency [4]: inactive
- Potency [5]: inactive
- outcome [6]: inactive
- Potency [7]: inactive
- max response (CRL-7250): -11.2%
- outcome (NIH3T3): inactive
- Potency (C33A): inactive
- Potency (CAOV3): inactive
- Potency (CASKI): inactive
- Potency (Es-2): inactive
- Potency (HeLa): inactive
- Potency (Hek293T): inactive
- Potency (JEG-3): inactive
- Potency (OV90): inactive
- Potency (PA-1): inactive
- Potency (Tov-21-G): inactive
- Potency (Tov112D): inactive

SMILES: CO/C1=C\C(C)=C\[C@@H](C)[C@@H](O)[C@@H](C)C/C(C)=C/C=C/[C@H](OC)[C@@H]([C@@H](C)[C@@H](O)[C@H](C)[C@@]2(O)C[C@@H](O)[C@H](C)[C@@H](C(C)C)O2)OC1=O
- Potency [1]: 0.109 µM (active)
- Potency [2]: inactive
- Potency [3]: inactive
- Potency [5]: inactive
- Potency [7]: inactive
- Potency (CRL-7250): 0.0862 µM (active)
- Potency (C33A): 141 nM (active)
- Potency (CAOV3): 126 nM (active)
- Potency (CASKI): inactive
- Potency (Es-2): 79.4 nM (active)
- Potency (HeLa): 126 nM (active)
- Potency (Hek293T): 100 nM (active)
- Potency (JEG-3): inactive
- Potency (OV90): 89.1 nM (active)
- Potency (PA-1): 89.1 nM (active)
- Potency (Tov112D): 100 nM (active)

SMILES: COC1CC(OC2CCC3(C=O)C(CCC4C3CCC3(C)C(C5=CC(=O)OC5)CCC43O)C2)OC(C)C1O (configuration not stated)
- Potency [1]: 0.178 µM (active)
- Potency [3]: inactive
- Potency [4]: inactive
- Potency [5]: inactive
- outcome [6]: inactive [at 25.7 µM]
- Potency [7]: inactive
- max response (NIH3T3): 0.727%
- Potency (C33A): 141 nM (active)
- Potency (CAOV3): 316 nM (active)
- Potency (CASKI): 1 µM (active)
- Potency (Es-2): 251 nM (active)
- Potency (HeLa): 224 nM (active)
- Potency (Hek293T): 251 nM (active)
- Potency (JEG-3): 631 nM (active)
- Potency (OV90): 1000 nM (active)
- Potency (PA-1): 199 nM (active)
- Potency (Tov-21-G): 0.178 µM (active)
- Potency (Tov112D): 100 nM (active)
